C diff HTS: inhibitors of Clostridium difficile growth; Clostridium difficile clinical isolate growth, OD600, 24 h; hits give low values; growth activity, negative = inhibition, % at 16 µg/mL (by protocol); hit rate 0.25% among 86,000; AID 1259249;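 active means mean growth activity at or below -80% and every replicate also at or below -80%; inconclusive means mean at or below -80% but some replicate above -80%; inactive means mean growth activity above -80%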
Pf Dd2 growth: blocks growth of Plasmodium falciparum Dd2 parasites; P. falciparum Dd2 growth, SYBR Green, 72 h; hits give low values; hit rate 2.3% among 94,000; AID 1159554; activity change, % at 10 µM; in the data active means activity change below about -80%; inconclusive means no clear call, values can overlap the other calls
T cruzi growth-1: T. cruzi proliferation inhibition. T. cruzi beta-gal in NIH3T3, GalScreen luminescence, 90 h. inhibition, % at 8.34 µM. hit rate 5.9% among 77,000. AID 624255;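 active means mean inhibition above about 93%, with at least 55% of replicates each passing it, limit read from the data, passing the limit was not always enough; inconclusive means only one of those two conditions holds; inactive means neither condition holds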
T cruzi growth-2: blocks T. cruzi growth in NIH3T3 host cells. shares compounds with T cruzi growth-1. AID 651739. hit rate 72% among 5,600. inhibition, % at 8.35 µM. T. cruzi beta-gal in NIH3T3, GalScreen luminescence, 90 h;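 active means mean replicate inhibition above about 95% and at least 55% of replicates individually reaching it, limit read from the data; inconclusive means only one of the two criteria is met; inactive means neither criterion is met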
T cruzi growth-3: blocks T. cruzi growth in NIH3T3 host cells; shares compounds with T cruzi growth-1; T. cruzi beta-gal in NIH3T3, GalScreen luminescence, 90 h; inhibition, % at 2.09 µM; hit rate 21% among 5,600; AID 651740;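 active means mean inhibition above about 95%, with at least 55% of replicates also reaching it, limit read from the data; inconclusive means meets just one of the two conditions; inactive means meets neither condition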
3T3 cytotox: cytotoxicity in mouse NIH/3T3 fibroblasts. shares compounds with T cruzi growth-1. NIH/3T3 viability, CellTiter-Glo ATP luminescence, 90 h. cytotoxicity (signal decrease), % at 8.35 µM. hit rate 14% among 5,600. AID 651742;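 active means mean signal decrease across replicates above about 35% based on untreated-well scatter, with enough replicates individually passing, limit read from the data; inconclusive means no rule stated though some were filed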
NIH3T3 tox 2: cytotoxicity in mouse NIH/3T3 fibroblasts; shares compounds with T cruzi growth-1; NIH/3T3 viability, CellTiter-Glo ATP luminescence, 90 h; inhibition, % at 24.9 µM; hit rate 56% among 5,600;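 active means mean loss of cell viability signal at or above a set limit, and enough replicates individually reaching it; inconclusive means meets only the mean limit or only the replicate share; inactive means meets neither condition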
Each line names hits and unclear results; the compound was inactive in the other large screens (follow-up assays come after a bar, where shown); ! = not active in a repeat. Shown are actives, neighbours in structure and some others; about 6.7% of the full set was active somewhere.

Cc1cc(C(=O)Nc2cccc3c2O[C@H](CN(C)Cc2ccc(Oc4ccccc4)cc2)[C@H](C)CN([C@@H](C)CO)C3=O)n(C)n1	none
C[C@@H]1CCCCO[C@@H](CN(C)S(=O)(=O)c2ccc(F)cc2)[C@@H](C)CN([C@H](C)CO)C(=O)c2cc(NC(=O)Nc3ccc4c(c3)OCO4)ccc2O1	none
C[C@H](CO)N1C[C@H](C)[C@H](CN(C)Cc2ccccc2)Oc2cc(C3=CCCC3)ccc2S1(=O)=O	T cruzi growth-1 108 | T cruzi growth-2 108 | T cruzi growth-3 inactive | 3T3 cytotox inactive | NIH3T3 tox 2 105
C[C@H](CO)N1C[C@H](C)[C@H](CN(C)C(=O)Nc2ccccc2F)Oc2cc(-c3ccc(F)cc3)ccc2S1(=O)=O	none
CCCN1C[C@@H](C)[C@@H](OC)CN(C)C(=O)c2cc(NC(=O)c3cccc(F)c3)ccc2OC[C@H]1C	none
C[C@@H]1CN([C@H](C)CO)S(=O)(=O)c2ccc(-c3cccnc3)cc2O[C@@H]1CN(C)C	none
COc1ccc(-c2ccc3c(c2)O[C@@H](CN(C)Cc2ccccc2C(=O)O)[C@@H](C)CN([C@@H](C)CO)S3(=O)=O)cc1	none
O=C(C[C@H]1CC[C@H]2[C@@H](COC[C@@H](O)CN2C(=O)Nc2ccc(Cl)c(Cl)c2)O1)NCc1ccccc1	none (no result: C diff HTS)
Cc1cccc(S(=O)(=O)N2C[C@@H]3[C@H](c4ccccc42)[C@@H](CO)N3CC2CCOCC2)c1	none
COc1cccc(C#Cc2ccc3c(c2)O[C@@H](CN(C)C(C)=O)[C@H](C)CN([C@@H](C)CO)S3(=O)=O)c1	T cruzi growth-1 inconclusive | T cruzi growth-2 107 | T cruzi growth-3 inactive | 3T3 cytotox inconclusive | NIH3T3 tox 2 35
COCC(=O)N(C)C[C@@H]1Oc2ncc(-c3ccccc3C)cc2C(=O)N([C@@H](C)CO)C[C@H]1C	none
C[C@@H]1CN([C@@H](C)CO)C(=O)c2cc(NS(C)(=O)=O)ccc2O[C@@H](C)CCCCO[C@H]1CN(C)S(=O)(=O)c1ccc(F)cc1	none
C[C@H]1CN([C@@H](C)CO)C(=O)CCCn2cc(nn2)CO[C@H]1CN(C)C(=O)Nc1ccc(-c2cccs2)cc1	none (no result: C diff HTS)
COc1ccc2c3c(n(C)c2c1)[C@@H](CO)N(C)CC31CCN(C(=O)Nc2c(C)noc2C)CC1	none (no result: T cruzi growth-1)
COCC(=O)Nc1ccc2c(c1)C(=O)N(C)C[C@@H](OC)[C@H](C)CN(Cc1ccccc1C(=O)O)[C@H](C)CO2	none (no result: C diff HTS)
C[C@H]1CCCCO[C@H](CN(C)C(=O)Cc2ccccc2)[C@@H](C)CN([C@@H](C)CO)C(=O)c2cc(NC(=O)Nc3ccc4c(c3)OCO4)ccc2O1	T cruzi growth-1 114.7 | T cruzi growth-2 111.6 | T cruzi growth-3 inactive | 3T3 cytotox inactive | NIH3T3 tox 2 inactive
C[C@H]1CN([C@@H](C)CO)C(=O)c2cccc(NS(=O)(=O)c3cn(C)cn3)c2O[C@H]1CN(C)Cc1ccc(C(=O)O)cc1	none
C[C@H]1CN([C@@H](C)CO)C(=O)c2cc(NC(=O)Nc3ccc(F)cc3)ccc2O[C@@H]1CN(C)C(=O)Nc1cccc2ccccc12	none (no result: T cruzi growth-1)
Cc1ccc(S(=O)(=O)Nc2ccc3c(c2)CC(=O)N([C@H](C)CO)C[C@H](C)[C@@H](CN(C)Cc2ccccc2)O3)cc1	none (no result: T cruzi growth-1)
COc1ccc(S(=O)(=O)N(C)C[C@@H]2Oc3cc(C#CC4CCCC4)ccc3S(=O)(=O)N([C@@H](C)CO)C[C@@H]2C)cc1	none
C[C@H]1CN([C@@H](C)CO)S(=O)(=O)c2ccc(C#CC3CC3)cc2O[C@@H]1CN(C)C(=O)c1ccccc1	T cruzi growth-1 98.8 | T cruzi growth-2 100.7 | T cruzi growth-3 inactive | 3T3 cytotox inactive | NIH3T3 tox 2 inconclusive
N#C[C@@H]1[C@@H](c2ccc(-c3ccccc3)cc2)[C@H](CO)N1C(=O)Cc1ccccc1	none
C[C@H](CO)N1C[C@H](C)[C@H](CN(C)C(=O)c2ccccn2)Oc2cc(C#Cc3ccc(F)cc3)ccc2S1(=O)=O	T cruzi growth-1 119! | T cruzi growth-2 99 | T cruzi growth-3 inactive | 3T3 cytotox inactive | NIH3T3 tox 2 inactive
Cc1noc(C)c1S(=O)(=O)Nc1cccc2c1O[C@H](CN(C)Cc1ccc(-c3ccccc3)cc1)[C@H](C)CN([C@@H](C)CO)C2=O	T cruzi growth-1 100 | T cruzi growth-2 inactive | T cruzi growth-3 inactive | 3T3 cytotox inactive | NIH3T3 tox 2 inactive
C[C@H](CO)N1C[C@H](C)[C@H](CN(C)C(=O)c2ccc(F)cc2)Oc2cc(C3=CCCC3)ccc2S1(=O)=O	none (no result: T cruzi growth-1)
Cc1ccc(S(=O)(=O)N(C)C[C@@H]2Oc3ncc(-c4cccc(C(F)(F)F)c4)cc3C(=O)N([C@H](C)CO)C[C@@H]2C)cc1	T cruzi growth-1 126 | T cruzi growth-2 106 | T cruzi growth-3 inactive | 3T3 cytotox 48 | NIH3T3 tox 2 43
OC[C@H]1[C@@H](c2ccc(C#Cc3ccccc3F)cc2)[C@H]2CN(Cc3cncnc3)CCCCN21	none
COc1ccc(NC(=O)Nc2ccc3c(c2)C(=O)N([C@@H](C)CO)C[C@@H](C)[C@H](CN(C)S(=O)(=O)c2ccc(OC)cc2)OCCCC[C@H](C)O3)cc1	none
C[C@@H]1CN([C@@H](C)CO)S(=O)(=O)c2ccc(C3=CCCC3)cc2O[C@@H]1CN(C)Cc1ccccc1	T cruzi growth-1 107 | T cruzi growth-2 inconclusive | T cruzi growth-3 inactive | 3T3 cytotox inactive | NIH3T3 tox 2 106
C[C@H](CO)N1C[C@H](C)[C@H](CN(C)Cc2cccnc2)Oc2ncc(C#CCc3ccccc3)cc2C1=O	none
Cc1ccc(S(=O)(=O)N[C@@H]2CC[C@@H](CC(=O)NCCN3CCCCC3)O[C@@H]2CO)cc1	none
C[C@H]1CN([C@@H](C)CO)C(=O)c2cc(NC(=O)c3ccncc3)ccc2O[C@@H]1CN(C)Cc1ccc(-c2ccccc2)cc1	none (no result: T cruzi growth-1)
O=C(c1ccccc1)N1CC[C@@H]2[C@H]1c1cc(C#Cc3ccccc3F)ccc1N[C@@H]2CO	T cruzi growth-1 104 | T cruzi growth-2 112 | T cruzi growth-3 inactive | 3T3 cytotox inactive | NIH3T3 tox 2 inactive
C[C@H](CO)N1C[C@H](C)[C@H](CN(C)C(=O)Nc2cccc3ccccc23)Oc2ncc(-c3cccc(C(F)(F)F)c3)cc2C1=O	T cruzi growth-1 107.2 (no result: C diff HTS) | T cruzi growth-2 100.1 | T cruzi growth-3 inactive | 3T3 cytotox 44.2 | NIH3T3 tox 2 103.9
COc1ccc(S(=O)(=O)N2CC[C@@H]3[C@H]2c2cc(C#Cc4ccccc4OC)ccc2N[C@@H]3CO)cc1	Pf Dd2 growth -83, T cruzi growth-1 107 | T cruzi growth-2 106 | T cruzi growth-3 111 | 3T3 cytotox inactive | NIH3T3 tox 2 inactive
C[C@@H]1CN([C@@H](C)CO)S(=O)(=O)c2ccc(C3=CCCC3)cc2O[C@H]1CN(C)Cc1ccccc1	none
CNC[C@@H]1OCCCC[C@H](C)Oc2ccc(NC(=O)NC3CCCCC3)cc2C(=O)N([C@@H](C)CO)C[C@@H]1C	T cruzi growth-1 111 | T cruzi growth-2 inactive | T cruzi growth-3 inactive | 3T3 cytotox inactive | NIH3T3 tox 2 inactive

Assay outcomes as filed in PubChem BioAssay.
